We go through 14 molecules from PubChem BioAssay (NCI).

Each structure is given as a SMILES string. Compounds without any hit were thinned out: in the full panel of roughly 83,000, 20% have a hit.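 Note: values are percent growth. 100 is the growth of untreated cells, values between 100 and 0 indicate rising inhibition; between -100 and 0 indicates cell death.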 A number with no mark means an inactive call. The source made the active and inactive calls. How the source made its calls: active means growth percent below 10; inactive means the rest.

What all share (assay): NCI-60 one-dose screen, 48 h (100 = growth as untreated, 0 = no growth, -100 = all killed)
Holding throughout (conditions): 10 µM unless noted

Test [1] deals with NCI-H23 lung.
The test system of test [2] is NCI-H226 lung.
In test [3] the test system is NCI-H322M lung.
Test [4] deals with HOP-62 NSCLC.
Test [5] concerns NCI-H460 lung.
For test [6], the system named is HOP-92 NSCLC.
For test [7], the system named is NCI-H522 lung.
The subject of test [8] is A549/ATCC NSCLC.
Test [9] relates to 786-0 renal.
The test system of test [10] is COLO 205 colon.

For `Cc1ccc(C(C)C)cc1C(=O)C[n+]1ccccc1`, the growth in test [1] is 113%; in test [2], 105%; in test [3], 96.8%; in test [4] it was 91.6%; in test [5] it was 109%; in [6], 100%. Besides, the growth in test [7] is 81.7%; in [8] it was 101%; in test [9], 96.4%; in test [10], 112%.
For the molecule `N#C/C(=C\c1cccc2cnccc12)n1nnc2cccc(F)c21`, the growth in test [1] was 27.7%; in test [2], 62.6%; in [3], 89.9%; in [4], 53.2%; in [5], 35.5%; in [6], -25% (active). The growth in [7] is 18.3%; in test [8] it was 86.6%; in test [9], 56.4%; in test [10], 34.3%.
Take `Fc1cc2c(cc1Cl)N(c1ncnc3ccc(-c4cnc5cnccn45)cc13)CC2`: the growth is 83% in [1]; 92.8% in test [2]; 80.7% in test [3]; 78.1% in test [4]; 98.9% in [5]; 87.4% in [6]. In addition, the growth is 82.6% in test [7], 86.8% in test [8], 81.1% in test [9] and 121% in test [10].
As for `COc1ccc2sc3c(NCCCNCCO)nc4ccccc4c3c(=O)c2c1`, the growth is 63.6% in test [1]; 98% in [2]; 72.8% in test [3]; 77.3% in test [4]; -71.1% (active) in test [5]; 31.2% in test [6]. The growth in [7] is 70.6%; in [8], 62.6%; in test [9], 63%; in test [10] it was -35.4% (active).
In the case of `Brc1ccc2[nH]cc(-c3nc(-c4c[nH]c5ccncc45)cs3)c2c1`, the growth is -41.6% (active) in test [1]; 89.7% in [2]; -18.6% (active) in test [3]; -79.1% (active) in test [4]; -91.1% (active) in test [5]; -34.3% (active) in test [6]. Besides, the growth in test [7] was -68.4% (active); in [8], -77.6% (active); in test [9], -91.3% (active); in test [10] it was -76.4% (active).
Turning to `CCOC(=O)C1=C(N)Oc2c(sc3c(CC)cccc23)C1c1ccc(F)cc1` (stereo not given), the growth was 47% in [1]; 49.5% in [2]; 67.2% in test [3]; 32% in test [4]; 17% in [5]; 63.5% in test [6]. Further, the growth in test [7] is 26.4%; in [8] it was 47.4%; in test [9] it was 35.4%; in test [10] it was 51.1%.
With `CC(=O)c1ccc(Nc2nc(C(C)=O)c(C)s2)cc1`, the growth in test [1] is 96%; in [2], 66.2%; in [3], 82%; in test [4], 95.4%; in [5], 97.8%; in test [6] it was 102%. Further, the growth in [7] is 87.9%; in [8] it was 95.5%; in [9] it was 95.8%; in [10], 109%.
For the molecule `CCCCOc1nc2c(C)cccc2cc1-c1cc(-c2ccc(Cl)cc2)nc(-c2ccc(Cl)cc2)c1`, the growth in [1] was 110%; in test [2], 100%; in test [3], 97.1%; in test [4] it was 103%; in [5], 103%; in test [6], 91.4%. In addition, the growth is 97.4% in [7], 101% in test [8], 102% in test [9] and 111% in test [10].
`CCN(CC)S(=O)(=O)c1ccc(NC(=O)CSc2nnc(C)n2-c2ccccc2)cc1`: the growth was 97.6% in test [1]; 95.3% in test [2]; 113% in [3]; 104% in [4]; 115% in test [5]; 76.9% in test [6]. The growth in test [7] is 85.3%; in test [8], 109%; in test [9] it was 109%; in test [10], 112%.
Take `O=C(/C=C/c1sc(Cl)nc1Cl)c1ccccc1`: the growth in test [1] is 95.2%; in [2], 99.7%; in test [3] it was 95%; in [4] it was 101%; in [5] it was 102%; in test [6] it was 94.3%. Also, the growth was 93% in [7], 99.9% in test [8], 97% in test [9] and 87.4% in test [10].
Take `COc1cccc(Oc2ccccc2NC(=O)CNC(=O)c2cccc3ccccc23)c1`: the growth was 31.6% [5 µM] in test [1]; 53.7% [5 µM] in test [2]; 32.6% [5 µM] in test [3]; 35.3% [5 µM] in test [4]; 6.08% [5 µM] (active) in test [5]; 31.6% [5 µM] in [6]. In addition, the growth in test [7] was -10.3% [5 µM] (active); in test [8], 26.8% [5 µM]; in test [9], 28.4% [5 µM]; in test [10], -13.5% [5 µM] (active).
For the molecule `O=c1c2cc(F)ccc2sc2c(NCCCNCCO)nc3ccc(F)cc3c12`, the growth in test [1] is 82.5%; in test [2], 84.8%; in test [3] it was 79.4%; in test [4], 71.5%; in test [5], -32.8% (active); in test [6], 4.67% (active). For the same molecule, the growth was 60.9% in test [7], 64.7% in test [8], 64.1% in test [9] and 23.3% in test [10].
`COc1ccc(-c2nc3sc(-c4ccccc4)cn3n2)cc1`: the growth in [1] is 72%; in [2], 76.3%; in [3], 85.8%; in [4], 50.5%; in test [5], 34.9%; in test [6], 67.6%. Further, the growth was 29.6% in test [7], 50.8% in test [8], 88% in [9] and 36.7% in test [10].
Turning to `C=C1C(=O)O[C@H]2[C@H]1CC/C(COC(=O)C(C)c1ccc(CC(C)C)cc1)=C\CC[C@@]1(C)O[C@@H]21` (stereo not given in full), the growth is 25.8% in test [1]; 83.6% in test [2]; 97.9% in test [3]; 84.7% in test [4]; 37.9% in test [5]; -26.8% (active) in [6]. Besides, the growth is -63.8% (active) in test [7], 75.1% in [8], -93.4% (active) in test [9] and -10.1% (active) in test [10].
